Test in all cases: DAPPL (digital affinity profiling via proximity ligation, sequencing); 10 mM Tris-HCl pH 7.5, 50 mM NaCl, 1 mM DTT, 4% glycerol, room temperature, 30 min; GST-TFs on glutathione beads, 16-mer random dsDNA library, 0.1% formaldehyde crosslink after washing; high values mean tight binding
What all share (conditions): protein: recombinant; tags: N-terminal GST; dsDNA, one strand shown

In one assay the target is T1, ELK3 (Homo sapiens, UniProt P41970 1-407).
T1 sequence: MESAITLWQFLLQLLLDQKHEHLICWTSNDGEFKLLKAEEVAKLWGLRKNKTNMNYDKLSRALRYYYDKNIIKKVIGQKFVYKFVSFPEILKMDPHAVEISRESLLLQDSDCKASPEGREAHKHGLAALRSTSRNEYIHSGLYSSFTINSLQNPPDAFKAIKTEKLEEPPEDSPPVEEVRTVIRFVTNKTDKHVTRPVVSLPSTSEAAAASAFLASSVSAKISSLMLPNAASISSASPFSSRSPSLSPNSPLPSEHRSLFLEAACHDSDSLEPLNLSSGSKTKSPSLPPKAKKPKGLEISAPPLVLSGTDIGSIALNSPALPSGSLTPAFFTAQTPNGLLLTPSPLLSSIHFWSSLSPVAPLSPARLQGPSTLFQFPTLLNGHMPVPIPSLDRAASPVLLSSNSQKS
The procedure, abridged: (§1)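 Binding signal is given per hexamer as its read frequency for a factor divided by its frequency in the tag-only sample. GST-fused human transcription factors were expressed in yeast, captured on glutathione beads, barcoded with DNA and pooled with that sample, then incubated with 200 nmole of a 16-mer random double-stranded DNA library in Tris/NaCl/DTT/glycerol buffer for 30 min at room temperature. The pools were then washed, crosslinked, proximity-ligated, amplified by PCR and sequenced on an Illumina NextSeq500.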

A further assay addresses T2, ETV2 (Homo sapiens, UniProt O00321 1-342).
T2 sequence: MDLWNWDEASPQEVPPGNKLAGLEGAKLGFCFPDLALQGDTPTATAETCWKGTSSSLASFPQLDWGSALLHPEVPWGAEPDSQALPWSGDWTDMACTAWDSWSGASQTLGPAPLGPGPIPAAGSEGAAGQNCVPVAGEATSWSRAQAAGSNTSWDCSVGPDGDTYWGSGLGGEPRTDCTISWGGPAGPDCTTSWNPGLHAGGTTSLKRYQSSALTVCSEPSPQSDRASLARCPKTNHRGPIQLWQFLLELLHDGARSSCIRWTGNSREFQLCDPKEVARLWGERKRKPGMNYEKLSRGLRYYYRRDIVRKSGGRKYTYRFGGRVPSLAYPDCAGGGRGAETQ
The procedure, abridged: as §1

Another assay addresses SPIB (Homo sapiens, UniProt Q01892 1-262). The essentials: as §1
A further assay has as its target T3, GABPA (Homo sapiens, UniProt Q06546 1-454).
T3 sequence: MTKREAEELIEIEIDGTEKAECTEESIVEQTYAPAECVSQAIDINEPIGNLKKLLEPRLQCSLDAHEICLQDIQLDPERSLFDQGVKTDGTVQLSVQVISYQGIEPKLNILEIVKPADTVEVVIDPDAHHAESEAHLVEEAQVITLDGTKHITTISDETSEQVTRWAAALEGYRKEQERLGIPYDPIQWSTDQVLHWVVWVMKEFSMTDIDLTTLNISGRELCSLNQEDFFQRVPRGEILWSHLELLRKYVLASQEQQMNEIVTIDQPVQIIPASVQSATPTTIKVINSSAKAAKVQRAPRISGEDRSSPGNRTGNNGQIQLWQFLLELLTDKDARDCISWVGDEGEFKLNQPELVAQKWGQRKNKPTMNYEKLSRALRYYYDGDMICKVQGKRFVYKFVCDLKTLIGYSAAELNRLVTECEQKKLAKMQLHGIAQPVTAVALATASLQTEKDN
The essentials: as §1

A further assay deals with T4, ELF3 (Homo sapiens, UniProt P78545 1-371).
T4 sequence: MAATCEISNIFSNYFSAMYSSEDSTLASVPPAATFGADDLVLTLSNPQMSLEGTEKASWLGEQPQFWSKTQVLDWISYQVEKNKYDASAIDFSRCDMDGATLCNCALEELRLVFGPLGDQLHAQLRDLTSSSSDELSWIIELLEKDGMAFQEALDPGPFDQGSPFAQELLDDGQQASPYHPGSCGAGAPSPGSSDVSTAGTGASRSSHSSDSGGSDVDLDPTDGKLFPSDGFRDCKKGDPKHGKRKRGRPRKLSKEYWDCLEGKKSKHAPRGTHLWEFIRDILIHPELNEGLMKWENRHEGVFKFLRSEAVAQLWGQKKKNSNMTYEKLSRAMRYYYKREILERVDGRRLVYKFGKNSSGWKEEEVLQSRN
The essentials: as §1

The next assay concerns the target T5, ETV7 (Homo sapiens, UniProt Q9Y603 1-341).
T5 sequence: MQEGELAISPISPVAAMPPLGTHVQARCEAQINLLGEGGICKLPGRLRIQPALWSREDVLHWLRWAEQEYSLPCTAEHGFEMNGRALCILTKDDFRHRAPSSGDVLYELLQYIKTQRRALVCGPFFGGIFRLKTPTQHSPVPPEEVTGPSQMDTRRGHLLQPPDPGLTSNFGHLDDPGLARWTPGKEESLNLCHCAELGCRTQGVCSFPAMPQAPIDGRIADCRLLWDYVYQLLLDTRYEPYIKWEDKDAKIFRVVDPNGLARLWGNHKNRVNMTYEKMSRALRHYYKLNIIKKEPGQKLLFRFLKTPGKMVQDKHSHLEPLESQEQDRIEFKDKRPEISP
The procedure, abridged:
as §1

Another assay has as its target T6, EHF (Homo sapiens, UniProt Q9NZC4 1-300).
T6 sequence: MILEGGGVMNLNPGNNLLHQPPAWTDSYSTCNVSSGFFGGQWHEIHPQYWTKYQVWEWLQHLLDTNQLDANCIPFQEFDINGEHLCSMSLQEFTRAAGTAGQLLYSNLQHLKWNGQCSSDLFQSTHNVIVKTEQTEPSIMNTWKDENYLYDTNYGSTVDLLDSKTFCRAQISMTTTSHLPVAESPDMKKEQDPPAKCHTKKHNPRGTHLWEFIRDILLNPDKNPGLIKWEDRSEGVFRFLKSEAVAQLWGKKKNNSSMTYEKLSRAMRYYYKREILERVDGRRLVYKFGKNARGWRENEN
The procedure, abridged:
as §1

In the next assay the target is T7, ERF (Homo sapiens, UniProt P50548 1-548).
T7 sequence: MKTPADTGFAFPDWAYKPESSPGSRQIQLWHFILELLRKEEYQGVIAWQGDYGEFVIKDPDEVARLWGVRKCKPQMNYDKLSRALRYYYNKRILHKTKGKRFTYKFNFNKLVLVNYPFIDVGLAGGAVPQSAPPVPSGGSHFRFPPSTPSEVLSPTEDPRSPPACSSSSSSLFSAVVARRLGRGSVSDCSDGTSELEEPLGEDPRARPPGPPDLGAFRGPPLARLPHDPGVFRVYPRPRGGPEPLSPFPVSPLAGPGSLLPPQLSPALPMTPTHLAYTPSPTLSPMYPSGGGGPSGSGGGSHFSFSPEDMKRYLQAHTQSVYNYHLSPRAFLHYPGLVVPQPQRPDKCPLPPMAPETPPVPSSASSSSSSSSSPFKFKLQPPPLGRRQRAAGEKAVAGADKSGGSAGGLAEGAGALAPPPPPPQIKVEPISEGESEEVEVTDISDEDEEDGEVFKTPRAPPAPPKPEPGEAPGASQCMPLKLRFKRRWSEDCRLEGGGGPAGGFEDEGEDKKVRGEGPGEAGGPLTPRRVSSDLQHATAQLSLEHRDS
The essentials: as §1

The next assay addresses ETV1 (Homo sapiens, UniProt P50549 1-477). The essentials: as §1
For the next assay, the target named is T8, ETS2 (Homo sapiens, UniProt P15036 1-469).
T8 sequence: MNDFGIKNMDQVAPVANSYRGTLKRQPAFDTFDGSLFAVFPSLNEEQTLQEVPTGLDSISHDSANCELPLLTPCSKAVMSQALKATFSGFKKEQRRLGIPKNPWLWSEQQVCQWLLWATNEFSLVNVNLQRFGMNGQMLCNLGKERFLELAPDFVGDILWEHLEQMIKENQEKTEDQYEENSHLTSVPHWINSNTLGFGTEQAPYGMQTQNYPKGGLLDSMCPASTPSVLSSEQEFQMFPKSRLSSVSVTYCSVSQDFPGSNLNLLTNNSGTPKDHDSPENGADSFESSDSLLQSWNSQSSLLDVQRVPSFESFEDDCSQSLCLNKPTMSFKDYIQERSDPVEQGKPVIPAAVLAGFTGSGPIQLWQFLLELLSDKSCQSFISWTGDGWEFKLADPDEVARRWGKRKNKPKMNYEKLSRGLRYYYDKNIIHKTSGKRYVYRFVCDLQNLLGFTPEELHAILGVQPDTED
The essentials:
as §1

For the next assay, the target named is T9, SPDEF (Homo sapiens, UniProt O95238 1-335).
T9 sequence: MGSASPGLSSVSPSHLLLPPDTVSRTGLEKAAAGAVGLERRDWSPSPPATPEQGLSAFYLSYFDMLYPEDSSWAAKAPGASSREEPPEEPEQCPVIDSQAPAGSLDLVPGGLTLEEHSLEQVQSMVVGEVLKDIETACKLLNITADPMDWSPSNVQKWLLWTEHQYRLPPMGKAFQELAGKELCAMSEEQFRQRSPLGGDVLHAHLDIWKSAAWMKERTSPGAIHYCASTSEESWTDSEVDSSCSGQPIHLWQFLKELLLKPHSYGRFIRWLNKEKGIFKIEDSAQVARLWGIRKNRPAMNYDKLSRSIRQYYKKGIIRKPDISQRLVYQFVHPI
The essentials:
as §1

For the next assay, the target named is T10, ETV3 (Homo sapiens, UniProt P41162-2 1-143).
T10 sequence: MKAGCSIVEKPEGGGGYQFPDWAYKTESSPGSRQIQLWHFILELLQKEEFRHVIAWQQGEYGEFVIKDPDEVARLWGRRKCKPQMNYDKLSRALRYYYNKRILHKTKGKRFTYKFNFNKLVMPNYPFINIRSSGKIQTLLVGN
The essentials:
as §1

A further assay concerns the target ETV6 (Homo sapiens, UniProt P41212 1-452). The procedure, abridged: as §1

Chain of SPIB (Q01892 whole entry): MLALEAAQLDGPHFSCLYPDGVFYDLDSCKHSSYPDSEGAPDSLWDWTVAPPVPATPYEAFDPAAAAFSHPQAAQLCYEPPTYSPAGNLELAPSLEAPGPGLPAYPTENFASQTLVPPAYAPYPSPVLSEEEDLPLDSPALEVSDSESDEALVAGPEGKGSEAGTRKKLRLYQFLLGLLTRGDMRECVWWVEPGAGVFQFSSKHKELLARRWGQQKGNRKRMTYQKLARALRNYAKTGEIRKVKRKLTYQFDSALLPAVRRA
Chain of ETV6 (P41212 whole entry): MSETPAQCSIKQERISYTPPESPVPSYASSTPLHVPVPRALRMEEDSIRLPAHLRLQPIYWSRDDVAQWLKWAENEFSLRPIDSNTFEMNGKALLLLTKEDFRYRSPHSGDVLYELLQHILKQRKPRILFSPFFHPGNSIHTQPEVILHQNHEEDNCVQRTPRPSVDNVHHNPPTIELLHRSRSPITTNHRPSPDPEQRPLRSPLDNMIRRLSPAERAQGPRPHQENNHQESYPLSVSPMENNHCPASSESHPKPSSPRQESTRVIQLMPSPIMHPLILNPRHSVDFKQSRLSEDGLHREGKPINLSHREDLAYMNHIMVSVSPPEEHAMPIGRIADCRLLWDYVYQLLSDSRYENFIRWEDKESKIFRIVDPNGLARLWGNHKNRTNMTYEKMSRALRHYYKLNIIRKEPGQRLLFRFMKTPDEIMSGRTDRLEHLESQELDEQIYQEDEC
Chain of ETV1 (P50549 whole entry): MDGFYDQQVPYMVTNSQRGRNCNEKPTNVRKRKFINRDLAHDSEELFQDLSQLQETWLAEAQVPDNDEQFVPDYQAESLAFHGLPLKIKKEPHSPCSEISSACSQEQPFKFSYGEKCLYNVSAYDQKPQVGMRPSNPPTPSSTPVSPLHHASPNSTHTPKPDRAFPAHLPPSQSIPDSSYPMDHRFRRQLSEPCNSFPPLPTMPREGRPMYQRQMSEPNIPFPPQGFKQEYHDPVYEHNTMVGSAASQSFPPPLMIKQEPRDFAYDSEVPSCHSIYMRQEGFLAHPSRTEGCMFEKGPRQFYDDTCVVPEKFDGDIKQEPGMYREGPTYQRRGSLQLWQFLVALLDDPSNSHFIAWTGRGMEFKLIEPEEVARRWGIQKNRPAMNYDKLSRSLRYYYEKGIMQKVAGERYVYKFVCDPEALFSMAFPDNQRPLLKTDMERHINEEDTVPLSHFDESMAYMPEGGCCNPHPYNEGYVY

Take TGGGCG: the binding signal is 1.01 fold enrichment (6-mer frequency, TF over GST control) with ELK3 and 1 fold enrichment (6-mer frequency, TF over GST control) with ETV2.

As for TGAAGG, the binding signal with SPIB is 1 fold enrichment (6-mer frequency, TF over GST control); in the assay with ETV2, 1 fold enrichment (6-mer frequency, TF over GST control).

On to TGCGTC, for which the binding signal with GABPA was 1.01 fold enrichment (6-mer frequency, TF over GST control); with ETV2, 1.04 fold enrichment (6-mer frequency, TF over GST control); in the assay with ELF3, 1.03 fold enrichment (6-mer frequency, TF over GST control); with ETV7, 1.04 fold enrichment (6-mer frequency, TF over GST control).

In the case of GACTTG, in the assay with ELF3, the binding signal is 1.08 fold enrichment (6-mer frequency, TF over GST control).

For the sequence ACAAGT, the binding signal in the assay with ELF3 is 1 fold enrichment (6-mer frequency, TF over GST control).

As to AAGGTC, the binding signal with EHF is 1.08 fold enrichment (6-mer frequency, TF over GST control); with ETV2, 1.06 fold enrichment (6-mer frequency, TF over GST control).

With GTTCAG, in the assay with ETV2, the binding signal is 1.01 fold enrichment (6-mer frequency, TF over GST control).

With AGCCAT, the binding signal with ETV2 was 1.02 fold enrichment (6-mer frequency, TF over GST control).

In the case of TCATAG, the binding signal in the assay with ELF3 was 1.04 fold enrichment (6-mer frequency, TF over GST control); with ERF, 1 fold enrichment (6-mer frequency, TF over GST control).

Take GCGGCA: the binding signal with ELF3 was 1.01 fold enrichment (6-mer frequency, TF over GST control).

Consider CCTAGT, for which the binding signal with ELF3 is 1.04 fold enrichment (6-mer frequency, TF over GST control); with ETV1 it was 1.02 fold enrichment (6-mer frequency, TF over GST control); with ERF it was 1 fold enrichment (6-mer frequency, TF over GST control); with ETS2, 1.06 fold enrichment (6-mer frequency, TF over GST control).

For the sequence GGCATA, the binding signal with ETV2 is 1.05 fold enrichment (6-mer frequency, TF over GST control).

Consider ACCAAG, for which the binding signal with ELF3 is 1.14 fold enrichment (6-mer frequency, TF over GST control).

For the sequence CGGACC, the binding signal with ETV2 is 1.02 fold enrichment (6-mer frequency, TF over GST control).

As to CTAGTG, the binding signal in the assay with ELF3 was 1.01 fold enrichment (6-mer frequency, TF over GST control).

Take CGGCAC: the binding signal is 1.03 fold enrichment (6-mer frequency, TF over GST control) in the assay with GABPA; 1.03 fold enrichment (6-mer frequency, TF over GST control) with SPIB; 1.1 fold enrichment (6-mer frequency, TF over GST control) with ELF3; 1.02 fold enrichment (6-mer frequency, TF over GST control) with SPDEF; 1 fold enrichment (6-mer frequency, TF over GST control) in the assay with ETV7; 1.03 fold enrichment (6-mer frequency, TF over GST control) with ETV3. In addition, the binding signal in the assay with ETV6 is 1.02 fold enrichment (6-mer frequency, TF over GST control).

Source of the values: publication PMC7862700, “An all-to-all approach to the identification of sequence-specific readers for epigenetic DNA modifications on cytosine”.
